Assay results taken from PubChem BioAssay.
For some assays here: Measured potencies and affinities stand elsewhere. Calls of active or inactive are those of the source. Unless noted, the limit is not given here; nearly all actives have IC50 up to about 0.98 µM.

System: not listed separately
Assay: inhibition of 3D7 malaria parasite growth – strain 3D7 (AID 2306; call rule not given here;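 also: 0% = DMSO wells and 100% = chloroquine plus artemisinin control wells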)
Settings: P. falciparum 3D7 erythrocytic growth, LDH absorbance, 72 h; at 2 µM; active compounds read high

Compound | growth inhibition
O=C(Nc1ccc2nc(-c3ccc4nc(NC(=O)C5CCCCC5)sc4c3)[nH]c2c1)C1CCCCC1 | 100% (active)
Brc1cc2c(cc1C=NNc1nc(Nc3ccccc3)nc(Nc3ccccc3)n1)OCO2 | 100% (active)
Cc1cc(NCCCCCCN)nc(Nc2ccc(Cl)cc2)n1 | 100% (active)
CCCCCCCCCN1CC[C@@H](CCCc2ccnc3ccc(O)cc23)[C@@H](CC)C1 | 83% (active)
CCOC(=O)C1=C(C)NC2=C(C(=O)CC(C)(C)C2)C1c1ccc(Cl)cc1 (stereo not drawn) | 96% (active)
CN1CCN(CCCN(Cc2cccc(-c3cccc(CNCCc4ccccc4)c3)c2)C(=O)Nc2ccccc2)CC1 | 97% (active)
Fc1cc(CN2CCCC2)ccc1OCCCN1CCN(c2cccc(Cl)c2Cl)CC1 | 82% (active)
O=C(Nc1ccccc1F)NC1CCN(c2ccnc(Nc3ccc(F)cc3)n2)CC1 | 99% (active)
N/C(=N/C(=NCCCCCCN=C(/N=C(/N)Nc1ccc(Cl)cc1)N1CCOCC1)N1CCOCC1)Nc1ccc(Cl)cc1 | 93% (active)
COc1ccc(S(=O)(=O)Nc2cc(Br)cc3c2OCCC3)cc1N1CCN(C(=O)C(Cl)(Cl)Cl)CC1 | 90% (active)
COc1ccc(CC(=O)Nc2ccc(Nc3nc(C)cc(N4CCCC4)n3)cc2)cc1 | 101% (active)
CCOCCCNc1sc(S(=O)(=O)c2ccccc2)nc1S(=O)(=O)c1ccc(C)cc1 | 96% (active)
N#Cc1cc(C(=O)Nc2ccccc2)c(N)nc1SCC(=O)Nc1ccc(Br)cc1 | 101% (active)

Target: Calcium-dependent protein kinase 1 (Plasmodium falciparum (isolate 3D7)) (UniProt P62344)
Assay: PfCDPK1 kinase inhibitors, biochemical, TCAMS library (AID 1159585);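 also: inhibitors leave more ATP so luminescence rises with inhibition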
Settings: recombinant PfCDPK1, Kinase-Glo ATP depletion luminescence

Chain of Calcium-dependent protein kinase 1 (Plasmodium falciparum (isolate 3D7)) (P62344 whole entry, looked up): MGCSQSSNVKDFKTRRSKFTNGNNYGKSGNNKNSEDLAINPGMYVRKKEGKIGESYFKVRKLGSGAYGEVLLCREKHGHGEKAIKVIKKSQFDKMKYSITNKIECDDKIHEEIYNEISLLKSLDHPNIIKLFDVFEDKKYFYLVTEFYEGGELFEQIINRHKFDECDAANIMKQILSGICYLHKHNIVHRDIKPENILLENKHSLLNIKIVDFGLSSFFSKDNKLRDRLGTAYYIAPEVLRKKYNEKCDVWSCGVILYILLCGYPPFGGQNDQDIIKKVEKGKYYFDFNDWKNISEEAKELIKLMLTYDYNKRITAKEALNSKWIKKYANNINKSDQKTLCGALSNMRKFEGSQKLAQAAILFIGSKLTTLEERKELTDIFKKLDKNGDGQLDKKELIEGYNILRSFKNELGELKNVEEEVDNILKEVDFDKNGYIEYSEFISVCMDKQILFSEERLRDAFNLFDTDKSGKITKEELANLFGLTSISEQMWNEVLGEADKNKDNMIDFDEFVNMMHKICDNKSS

Compound | outcome
COC(=O)C(=C(C)C)N1C(=O)[C@@H](NC(=O)OCc2ccccc2)[C@H]1SS[C@@H]1[C@H](NC(=O)OCc2ccccc2)C(=O)N1C(C(=O)OC)=C(C)C | inactive
CCCCN(CCCC)CCC(O)C(=Cc1ccc(Cl)cc1Cl)c1ccc(C(F)(F)F)cc1N (stereo not drawn) | inactive
CCc1ccc(-n2cc(C(=O)c3cc(Br)ccc3O)cc(C#N)c2=O)cc1 | inactive
Oc1cccc(Nc2ccnc3cc(-c4cc5ccccc5o4)ccc23)c1 | inactive
Cc1cc(C2CCN(CCCCNC(=O)c3ccc(NC(=O)c4ccc(Cl)cc4)cc3)CC2)c(C)cc1OCc1ccncc1 | inactive
COc1ccc2nccc(NN=Cc3ccc([N+](=O)[O-])cc3)c2c1 | inactive
COc1ccccc1C1CCN(C2CCC(NC(=O)c3cc(-c4ccc(Cl)cc4)cs3)CC2)CC1 (stereo not drawn) | inactive
Cc1cc(Nc2ccc(Cl)cc2)n2nc(C(F)(F)F)nc2n1 | inactive
COc1ccc2nccc([C@@H](O)CN3CCC(NCc4cc5ccccc5[nH]c4=O)CC3)c2c1 | inactive
Nc1c(Cl)cc(C(O)CNCCCCCOCCc2ccccc2)cc1C(F)(F)F (stereo not drawn) | inactive
COc1ccc(-c2cnc3ccc(NCc4ccc(F)cc4)nn23)cc1OC | inactive
CCCN(CCC)C(=O)c1cc(C(=O)N[C@@H](Cc2ccccc2)[C@H](O)CNC2CC2)cc(N2CCCCS2(=O)=O)c1 | inactive
CN(C)CCOc1ccc(-c2cc(-c3ccc(Cl)c(O)c3)c(-c3ccncc3)o2)cc1 | inactive
O=C(Nc1ccc(C(=O)Nc2cccc(C3=NCCN3)c2)cc1)Nc1ccc(C2=NCCN2)cc1 | inactive
Cc1cc(C(=O)NCc2ccc(-c3c(C)noc3C)cc2)n(-c2ccccc2)n1 | inactive
O=C1OC2(CN1CC1CCN(Cc3ccc(O)c(Cl)c3)CC1)c1ccccc1-c1ccccc12 | inactive
Cc1cc(O)c(CN(C)Cc2ccc3c(c2)OCCO3)cc1C(C)C | inactive
O=C(Nc1ccc2c(c1)CCNCC2)c1ccc(-c2ccc(Cl)cc2)cc1 | inactive
COc1cc(Cc2cnc(N)nc2N)cc(CC(C)O)c1O (stereo not drawn) | inactive
O=C(Nc1ccc(C(F)(F)F)cc1)N[C@H]1CCN(CCCCCNC(=O)[C@@H]2C[C@H]2c2ccc(Cl)c(Cl)c2)C1 | inactive

Compound | outcome
CN(C)CCNC(=O)c1ccc2c(c1)ncn2-c1cc(OCc2ccccc2C(F)(F)F)c(C(N)=O)s1 (tested in a mixture with another compound) | inactive
CCCCCCOc1ccc(C(=O)N(Cc2ccccc2)c2c(-c3ccccc3)nc3cc(C)ccn23)cc1 | inactive
CN(C)CCn1c(N)c(-c2nc3ccccc3s2)c2nc(C#N)c(C#N)nc21 | inactive
Cc1nc(N)nc(N)c1CCCOc1cccc(Cl)c1 | inactive
CCCC(C)Nc1nc(C)cc(N[C@@H](CC(C)C)C(=O)NCc2cccc(F)c2)n1 (stereo partly drawn) | inactive
Cc1ccc(NC(=O)c2ccc(N3CCN(c4ccncc4)CC3)cc2)cc1F | inactive
CC(CCCCOCCc1ccccc1)NCC(O)c1cc(Cl)c(N)c(Cl)c1 (stereo not drawn) | inactive
O=C(Nc1ccc2nc(-c3ccc4nc(NC(=O)C5CCCCC5)sc4c3)[nH]c2c1)C1CCCCC1 | inactive
Brc1cc2c(cc1C=NNc1nc(Nc3ccccc3)nc(Nc3ccccc3)n1)OCO2 | inactive
Cc1cc(NCCCCCCN)nc(Nc2ccc(Cl)cc2)n1 | inactive
CCCCCCCCCN1CC[C@@H](CCCc2ccnc3ccc(O)cc23)[C@@H](CC)C1 | inactive
CCOC(=O)C1=C(C)NC2=C(C(=O)CC(C)(C)C2)C1c1ccc(Cl)cc1 (stereo not drawn) | inactive
CN1CCN(CCCN(Cc2cccc(-c3cccc(CNCCc4ccccc4)c3)c2)C(=O)Nc2ccccc2)CC1 | inactive
Fc1cc(CN2CCCC2)ccc1OCCCN1CCN(c2cccc(Cl)c2Cl)CC1 | inactive
O=C(Nc1ccccc1F)NC1CCN(c2ccnc(Nc3ccc(F)cc3)n2)CC1 | inactive
N/C(=N/C(=NCCCCCCN=C(/N=C(/N)Nc1ccc(Cl)cc1)N1CCOCC1)N1CCOCC1)Nc1ccc(Cl)cc1 | inactive
COc1ccc(S(=O)(=O)Nc2cc(Br)cc3c2OCCC3)cc1N1CCN(C(=O)C(Cl)(Cl)Cl)CC1 | inactive
COc1ccc(CC(=O)Nc2ccc(Nc3nc(C)cc(N4CCCC4)n3)cc2)cc1 | inactive
CCOCCCNc1sc(S(=O)(=O)c2ccccc2)nc1S(=O)(=O)c1ccc(C)cc1 | inactive
N#Cc1cc(C(=O)Nc2ccccc2)c(N)nc1SCC(=O)Nc1ccc(Br)cc1 | inactive
